# Laboratory results published in PubChem BioAssay (NCI).
# This is part of a sample that, as a whole, favours compounds with a hit. Of some 79,000 tested, about 15% had one in any assay. A number with no mark means an inactive call. The source made the active and inactive calls. Rule as the data show it: active = growth inhibition above about 70%; inactive = the rest.
# Assays:
# [1] = NCI Yeast Anticancer Drug Screen. Data for the rad50 strain (AID 155);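 also: 0% = growth of vehicle-only cultures of the same strain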; settings: S. cerevisiae rad50 strain growth inhibition, active compounds read high
# Outline: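 Yeast carrying a defined DNA repair defect were exposed to test compounds, and growth was compared with vehicle-treated controls to give percent inhibition.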
# [2] = NCI Yeast Anticancer Drug Screen. Data for the mec2-1 strain (AID 157); settings: S. cerevisiae mec2-1 strain, active compounds read high
# Outline: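 Compounds were applied to mec2-1 yeast cells. Their growth was then compared with that of vehicle-treated cultures to give growth inhibition.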
# [3] = NCI Yeast Anticancer Drug Screen. Data for the sgs1 mgt1 strain (AID 161);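 also: 0% = growth of cultures given vehicle only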; settings: S. cerevisiae sgs1 mgt1 strain, active compounds read high
# Outline: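 Compounds are added to genetically altered yeast, and growth is compared with cultures given vehicle alone to give percent inhibition.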
# [4] = NCI Yeast Anticancer Drug Screen. Data for the cln2 rad14 strain (AID 165);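 also: 0% = growth equal to vehicle treated cultures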; settings: S. cerevisiae cln2 rad14 strain, active compounds read high
# Outline: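 Strain: cln2 rad14 yeast, altered in cell cycle control and DNA damage repair. Read-out: growth inhibition vs vehicle.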
# [5] = NCI Yeast Anticancer Drug Screen. Data for the bub3 strain (AID 167); settings: S. cerevisiae bub3 mutant strain, active compounds read high
# Outline: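 Compounds were applied to a genetically altered yeast strain carrying a cell-cycle control defect. Growth inhibition was scored against vehicle-treated controls.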
# [6] = NCI Yeast Anticancer Drug Screen. Data for the mlh1 rad18 strain (AID 175); settings: S. cerevisiae mlh1 rad18 strain growth inhibition, active compounds read high
# Outline: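 A repair-deficient yeast strain is exposed to test compound, and growth is scored relative to vehicle-treated controls.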
# [7] = at 5.0 µM (retest, dose inferred, filed as 0.5)
# [8] = at 50.0 µM (retest, dose inferred, filed as 5.0)
Structure (SMILES),"growth inhibition [1, 7]","growth inhibition [1, 8]",growth inhibition ([1]; at 50.0 µM),"growth inhibition [2, 7]","growth inhibition [2, 8]",growth inhibition ([2]; at 50.0 µM),"growth inhibition [3, 7]","growth inhibition [3, 8]",growth inhibition ([3]; at 50.0 µM),"growth inhibition [4, 7]","growth inhibition [4, 8]",growth inhibition ([4]; at 50.0 µM),"growth inhibition [5, 7]","growth inhibition [5, 8]",growth inhibition ([5]; at 50.0 µM),"growth inhibition [6, 7]","growth inhibition [6, 8]",growth inhibition ([6]; at 50.0 µM)
C[CH2][Sn]([O][Sn]([Cl])([CH2]C)[c]1ccccc1)[c]1ccccc1 (configuration not stated),10%,97% (active),81.5% (active),18%,98% (active),73.2% (active),-9%,96% (active),80.9% (active),28%,96% (active),81.9% (active),9%,97% (active),78.1% (active),17%,98% (active),87% (active)
CN1C(=O)C23CC4=CC=CC(O)C4N2C(=O)C1(CO)SS3 (configuration not stated),99% (active),99% (active),92.8% (active),99% (active),100% (active),95% (active),99% (active),100% (active),93.2% (active),99% (active),99% (active),92.5% (active),99% (active),99% (active),93.5% (active),99% (active),99% (active),93.5% (active)
CCCCCCCCc1ccc(OCCN(CCCl)CCCl)cc1,3%,99% (active),98.7% (active),-23%,100% (active),99.4% (active),-130%,99% (active),99.1% (active),-2%,99% (active),99.3% (active),-4%,99% (active),99.2% (active),4%,99% (active),99.2% (active)
Cc1cc(C)c(C[N+](C)(C)C)c(C)c1C,82% (active),98% (active),98.5% (active),57%,99% (active),99.7% (active),86% (active),98% (active),99.7% (active),75% (active),98% (active),98.7% (active),78% (active),98% (active),99.4% (active),88% (active),96% (active),98.9% (active)
CCCCCCCC[As](C)(=O)O,-151%,-121%,4.95%,-54%,-47%,2.85%,-67%,-55%,4.5%,-72%,-59%,11.4%,-75%,-71%,-12.1%,-144%,-88%,6.2%
CO/C1=C\C(C)=C\C(C)C(O)C(C)C/C(C)=C/C=C/C(OC)C(C(C)C(O)C(C)C2(O)CC(O)C(C)C(C(C)C)O2)OC1=O (configuration not stated),1%,84% (active),85.2% (active),-11%,59%,77.3% (active),8%,85% (active),84.5% (active),9%,78% (active),74.1% (active),5%,88% (active),86.2% (active),0%,88% (active),81.2% (active)
O=C1[O][Hg][c]2c1cccc2[N+](=O)[O-],99% (active),99% (active),99.2% (active),100% (active),100% (active),99.2% (active),100% (active),100% (active),99.4% (active),52%,98% (active),97.6% (active),100% (active),100% (active),99.4% (active),100% (active),99% (active),99.2% (active)
CC(C)=N.[C-]#[O+].[C-]#[O+].[C-]#[O+].[C-]#[O+].[C-]#[O+].[W],30%,34%,-7.35%,15%,35%,-2.45%,26%,34%,-11.8%,36%,31%,0.7%,36%,47%,64.5%,45%,43%,-13.1%
Oc1c(O)c(Br)c(Br)c(Br)c1Br,97% (active),98% (active),91.2% (active),99% (active),99% (active),93.5% (active),99% (active),99% (active),93.5% (active),98% (active),99% (active),93% (active),98% (active),98% (active),91.8% (active),98% (active),99% (active),91.8% (active)
CC(=O)OCC1(N2CCCC2)CCCCC1,-3%,2%,5.05%,2%,-3%,5.35%,-3%,16%,43.4%,-5%,-17%,0.45%,-10%,-10%,23.6%,-16%,-6%,-16.6%
C[C@]12CC[C@H]3[C@@H](CCC4=CC(=O)CC[C@@H]43)[C@@H]1CC[C@@H]2OC(=O)N(CCCl)N=O,44%,95% (active),84.8% (active),43%,97% (active),85.3% (active),67%,97% (active),83.2% (active),68%,96% (active),79% (active),72% (active),96% (active),85.7% (active),39%,94% (active),85% (active)
O=C(OCC(CCl)OC(=O)C(Cl)(Cl)Cl)C(Cl)(Cl)Cl (configuration not stated),2%,-5%,52.2%,12%,16%,46.4%,-31%,-16%,67%,2%,0%,78.5% (active),1%,-4%,55.3%,-30%,-53%,54.8%
CC(=O)c1ccc(-[n+]2c(C)cc(-c3ccccc3)cc2C)cc1,-11%,-1%,-15.4%,-1%,-6%,-7.4%,-19%,-8%,-13.6%,3%,-3%,39.6%,-4%,-1%,15.7%,-5%,-6%,21.9%
C[C@]12Cc3cn4ncnc4nc3CC1CC[C@@H]1[C@@H]2CC[C@]2(C)C(O)CC[C@@H]12 (some centres not stated),21%,97% (active),97.5% (active),24%,99% (active),95% (active),60%,99% (active),98% (active),25%,91% (active),78.7% (active),24%,97% (active),97% (active),48%,98% (active),98.6% (active)
CCNC(=O)OOC(C)(C)C,16%,93% (active),74.7% (active),6%,83% (active),19.7%,4%,94% (active),-5.55%,-2%,77% (active),-17.8%,-2%,72% (active),1.45%,19%,96% (active),21.7%
CC[C@@H]1C(=O)OC[C@@H]1Cc1cncn1C,-3%,-8%,-4.1%,18%,-4%,-35.8%,7%,-18%,-20.9%,-27%,-90%,26%,-11%,-4%,-19.1%,-7%,-1%,-9.2%
CCC[CH2][Sn]1([CH2]CCC)[O]CC(C)[O]1 (configuration not stated),33%,95% (active),86% (active),30%,97% (active),90% (active),42%,68%,88.2% (active),34%,64%,87.2% (active),48%,97% (active),88.3% (active),53%,96% (active),86.7% (active)
CC(C)c1ccc(C(c2c(O)c3ccccc3oc2=O)c2c(O)c3ccccc3oc2=O)cc1,3%,91% (active),98.5% (active),-5%,95% (active),97.9% (active),-10%,95% (active),98.7% (active),-4%,98% (active),99.3% (active),-9%,92% (active),98.6% (active),-11%,97% (active),98.4% (active)
COc1ccc2c(c1)CCC(N1CCCC(=O)C1)C2 (configuration not stated),9%,11%,23.1%,8%,17%,24.4%,8%,26%,66%,11%,38%,17.4%,4%,31%,89.1% (active),9%,29%,25.1%
